± gives the standard deviation of the averaged measurements. Over roughly 4,100 sequences, “relative kcat/Km (krel) vs genomic leader AAAGAU” has its median near 1.7; the highest 2% begin near 6.5. Only a selection was taken, and the highest values are over-represented in it overall.
Molecular target: T1, E. coli RNase P holoenzyme (M1 P RNA + rnpA protein) (UniProt P0A7Y8)
T1 sequence: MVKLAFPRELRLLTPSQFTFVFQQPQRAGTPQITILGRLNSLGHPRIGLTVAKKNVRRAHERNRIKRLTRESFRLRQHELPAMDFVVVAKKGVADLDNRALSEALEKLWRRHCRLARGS
Assay: relative kcat/Km (krel) vs genomic leader AAAGAU (relative (reference leader = 1)); higher = faster RNase P cleavage
Procedure: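 HTS-Kin: a pool of ptRNA-Met (21C construct) with all 4096 combinations of 5' leader nucleotides N(-6) to N(-1) was processed in vitro by E. coli RNase P (P RNA + rnpA/C5 protein) under multiple-turnover conditions at 37 C, pH 8, 17.5 mM MgCl2. Residual substrate was Illumina-sequenced at several fractions reacted, and relative kcat/Km (krel) was computed by internal competition kinetics, calibrated to the genomic leader (AAAGAU = 1). The listed hexamer is the varied N(-6)..N(-1) leader (DNA letters), and it sits between a fixed 5' stem-loop flank (GCAUGCACGAAAGUGCGUGCUAUGAA) and the mature tRNA-Met starting GGCUACGUAGCUCAGUUGG. Two technical replicates are averaged.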

[1] = fraction of substrate reacted: ~9-10% (9.79% repeat 1, 9.1% repeat 2)
[2] = fraction of substrate reacted: ~13-16% (15.68% repeat 1, 13.17% repeat 2)
[3] = fraction of substrate reacted: ~26-29% (28.66% repeat 1, 26.4% repeat 2)

| Sequence | relative kcat/Km [1] | relative kcat/Km [2] | relative kcat/Km [3] |
| --- | --- | --- | --- |
| TTCCTT | 4.47 ± 1.3 | 5.24 ± 1.1 | 7.59 ± 3.1 |
| AACAAT | 1.84 ± 0.24 | 3.26 ± 0.41 | 4.49 ± 1.9 |
| TGTTAA | 4.01 ± 0.87 | 5.39 ± 1.7 | 7.94 ± 3.5 |
| AGTAAG |  | 1.26 ± 0.66 | 3.3 ± 0.62 |
| TCGGTG | 0.643 ± 0.43 |  | 0.367 ± 0.27 |
| TCCTCG | 2.35 ± 1.9 | 2.52 ± 0.14 | 3.64 ± 0.61 |
| GAGGTG |  |  | 0.61 ± 0.57 |
| CCAGCA | 1.37 ± 0.54 | 0.452 ± 0.45 | 0.927 ± 0.46 |
| CTCGAC | 5.18 ± 1.3 | 6.72 ± 2.8 | 9.16 ± 4.6 |
| TTATAC | 4.34 ± 1.3 | 5.2 ± 0.6 | 7.47 ± 2.9 |
| GTTTAA | 3.62 ± 0.62 | 4.49 ± 0.5 | 6.31 ± 3 |
| CTGCCA | 1.58 ± 1 | 0.692 ± 0.67 | 1.19 ± 0.3 |
| AACGCG | 1.32 ± 0.5 | 0.857 ± 0.52 | 1.47 ± 0.078 |
| GGCGAA | 2.38 ± 1.1 | 2.86 ± 0.39 | 3.85 ± 1.4 |
| ATCAAG |  | 1.96 ± 0.14 | 3.87 ± 0.91 |
| TTCTGA | 4.7 ± 2.6 | 5.18 ± 0.91 | 7.63 ± 2.7 |
| GACTAT | 4.87 ± 2 | 5.68 ± 1.6 | 8.33 ± 3.5 |
| AGTCAT | 3.31 ± 1.6 | 5 ± 1.1 | 6.79 ± 3.2 |
| AGCTAA | 3.22 ± 1.8 | 3.61 ± 1 | 5.8 ± 3 |
| CCTGGT |  |  | 2.47 ± 0.83 |
| TCAATT | 2.1 ± 1.1 | 1.92 ± 0.12 | 2.3 ± 0.3 |
| ATACTT | 1.93 ± 1.3 | 1.97 ± 0.58 | 2.62 ± 1.1 |

| Sequence | relative kcat/Km [1] | relative kcat/Km [2] | relative kcat/Km [3] |
| --- | --- | --- | --- |
| ATCTGC | 3.18 ± 0.4 | 3.94 ± 1.9 | 6.13 ± 3 |
| GACCGA | 3.3 ± 0.89 | 4.27 ± 2.1 | 6.73 ± 2.8 |
| CTCACA | 3.32 ± 0.59 | 3.94 ± 0.75 | 5.85 ± 2.7 |
| ACCCCC | 2.28 ± 0.72 | 1.22 ± 0.62 | 3.15 ± 1.3 |
| TACGCA | 2.71 ± 1.7 | 4.27 ± 0.58 | 6.64 ± 3.4 |
| GTTTAC | 3.75 ± 0.76 | 4.65 ± 0.88 | 7.14 ± 3 |
| TGCAAC | 1.87 ± 0.58 | 1.45 ± 0.22 | 2.22 ± 0.84 |
| ATTACC | 1.64 ± 0.48 | 1.65 ± 0.26 | 2.21 ± 0.71 |
| ACACGG |  | 0.487 ± 0.4 |  |
| GGACAA | 0.879 ± 0.43 | 1.34 ± 0.47 | 2.59 ± 0.96 |
| TGTATG |  |  | 1.93 ± 0.25 |
| GCACGT |  |  | 0.727 ± 0.1 |
| GACCAC | 2.53 ± 1.4 | 3.51 ± 0.65 | 5.22 ± 1.2 |
| CACGAG | 1.8 ± 0.22 | 2.47 ± 1.2 | 3.69 ± 1.2 |
| CCTTAT | 3.19 ± 0.95 | 4.47 ± 0.36 | 6.48 ± 2.4 |
| GATCGA | 2.37 ± 0.82 | 2.79 ± 1.2 | 4.26 ± 1.2 |
| GACTAC | 4 ± 0.5 | 6.14 ± 3 | 8.43 ± 3.9 |
| GCCTAG | 2.58 ± 1.6 | 1.57 ± 0.49 | 3.67 ± 1.2 |
| CGTCCT | 2.14 ± 0.34 | 2.06 ± 0.17 | 3 ± 1.2 |
| ATGTCT | 1.82 ± 0.38 | 2.3 ± 0.33 | 2.43 ± 1 |
| ATTTAG |  | 2.526 ± 0.01 | 3.82 ± 0.68 |
| ACGCAA | 1.95 ± 1.4 | 1.95 ± 0.18 | 2.25 ± 0.13 |

| Sequence | relative kcat/Km [1] | relative kcat/Km [2] | relative kcat/Km [3] |
| --- | --- | --- | --- |
| CACAGG | 0.41 ± 0.093 |  | 1.35 ± 0.051 |
| TTCCTA | 3.35 ± 1.2 | 4.53 ± 0.46 | 5.89 ± 2.4 |
| GCGAAA | 2.4 ± 0.62 | 1.36 ± 0.072 | 2.16 ± 0.076 |
| CATTTG |  |  | 1.49 ± 0.39 |
| GACACC | 3.17 ± 1.9 | 3.35 ± 0.2 | 5.28 ± 1.8 |
| GGTCTT |  | 1.32 ± 0.41 | 1.72 ± 0.37 |
| AACGTG |  |  | 0.741 ± 0.57 |
| CCACTT | 1.71 ± 0.26 | 0.873 ± 0.61 | 1.91 ± 0.31 |
| ACTAGG |  |  | 0.408 ± 0.15 |
| CCCTAA | 3.68 ± 0.17 | 4.41 ± 1.4 | 6.7 ± 3.1 |
| CGCTAC | 3.79 ± 0.67 | 4.78 ± 2.6 | 6.76 ± 2.8 |
| CTCTTC | 3.63 ± 0.69 | 4.38 ± 0.62 | 6.47 ± 2.3 |
| ACGCTA | 1.05 ± 0.29 | 0.572 ± 0.17 | 1.74 ± 0.51 |
| CCAGAC | 2.22 ± 0.29 | 2.1 ± 1.1 | 3.22 ± 0.77 |
| CTCCCT | 3 ± 0.57 | 3.57 ± 0.86 | 4.86 ± 2.1 |
| GACAAG | 2 ± 1.4 | 2.152 ± 0.02 | 4.06 ± 0.99 |
| ACCTAG | 2.77 ± 2.8 | 2.93 ± 0.56 | 4.27 ± 0.99 |
| ATGTTG |  |  | 0.642 ± 0.16 |
| GGCGGT |  |  | 1.38 ± 0.92 |
| ATCAAC | 3.56 ± 1.5 | 4.05 ± 0.78 | 5.86 ± 1.6 |
| GCCATT | 1.91 ± 0.79 | 2.36 ± 0.9 | 4.74 ± 1.7 |
| CGTCAT | 2.843 ± 0.013 | 4.98 ± 1.9 | 6.96 ± 3.1 |

| Sequence | relative kcat/Km [1] | relative kcat/Km [2] | relative kcat/Km [3] |
| --- | --- | --- | --- |
| TACGAT | 2.93 ± 1.5 | 2.79 ± 0.68 | 3.63 ± 1.5 |
| TTTCAA | 2.81 ± 1.9 | 2.95 ± 0.37 | 4.9 ± 2.3 |
| ATGCCG |  |  | 0.567 ± 0.043 |
| ATAAGA | 1.69 ± 0.23 | 2.23 ± 0.39 | 3.63 ± 1.3 |
| AGTGTT | 0.435 ± 0.024 |  | 1.34 ± 0.99 |
| CGTTAT | 4.04 ± 1 | 5.58 ± 1.3 | 8.08 ± 3.4 |
| CCTTCC | 1.62 ± 0.022 | 1.51 ± 1.3 | 2.47 ± 0.27 |
| CTATAC | 3.79 ± 0.8 | 3.82 ± 0.28 | 5.86 ± 1.7 |
| CCCACT | 1.87 ± 1.1 | 1.27 ± 0.14 | 2.79 ± 0.067 |
| ACCAAG |  | 0.763 ± 0.21 | 2.7 ± 0.17 |
| CTCCGA | 4.78 ± 2 | 5.35 ± 1.6 | 8.07 ± 3.3 |
| TACCGC | 3.15 ± 1.3 | 4.16 ± 0.76 | 6.03 ± 2.5 |
| TCAGCC | 2.48 ± 0.96 | 2.37 ± 0.56 | 3.15 ± 0.59 |
| TCCATC | 3.7 ± 1.8 | 3.95 ± 0.47 | 6.33 ± 2.3 |
| GGTTAA | 0.853 ± 0.094 | 1.16 ± 0.33 | 1.35 ± 0.6 |
| ACAGAG |  | 0.878 ± 0.38 | 1.94 ± 0.09 |
| CGCTGA | 1.89 ± 0.05 | 2.02 ± 1 | 3.55 ± 0.89 |
| CACCGC | 2.34 ± 0.56 | 3.87 ± 1.6 | 5.89 ± 2.7 |
| CGTCGC | 2.49 ± 0.74 | 3.77 ± 0.95 | 4.81 ± 1.1 |
| GGCACA | 1.43 ± 0.55 | 1.26 ± 0.95 | 2.08 ± 0.64 |
| CGTCAA | 1.61 ± 0.25 | 3.42 ± 0.92 | 5.08 ± 1.4 |
| TTGTAG | 2.4 ± 1.1 | 1.92 ± 0.36 | 3.78 ± 0.77 |

| Sequence | relative kcat/Km [1] | relative kcat/Km [2] | relative kcat/Km [3] |
| --- | --- | --- | --- |
| CAAACG |  | 0.172 ± 0.13 | 0.797 ± 0.69 |
| GCACGC |  |  | 1.29 ± 1.2 |
| CACGAC | 3.62 ± 0.058 | 5.56 ± 2.7 | 7.35 ± 3 |
| CTTGTG |  |  | 0.748 ± 0.26 |
| CTCGCG | 2.22 ± 1.4 | 1.19 ± 1.2 | 3.19 ± 1 |
| AAACGA | 2.12 ± 0.92 | 1.89 ± 0.67 | 2.21 ± 0.41 |
| ACCTAC | 3.44 ± 1.2 | 4.53 ± 0.77 | 5.77 ± 2.1 |
| GTCATC | 4.03 ± 1.8 | 5.36 ± 1.2 | 8.03 ± 3.5 |
| AGAAAG | 1.38 ± 1.3 | 1.14 ± 0.7 | 2.2 ± 0.47 |
| CTCTTT | 3.59 ± 0.8 | 4.98 ± 1.2 | 7.01 ± 3 |
| CACGGT |  |  | 1.7 ± 0.39 |
| TTGCCG |  |  | 0.519 ± 0.071 |
| TTCGTA | 3.36 ± 1.3 | 4.26 ± 0.22 | 6.35 ± 2.4 |
| AGGCTC |  |  | 0.722 ± 0.43 |
| GTGTCG |  |  | 0.804 ± 0.49 |
| TCCCGT |  |  | 1.86 ± 0.041 |
| TTAAGA | 1.95 ± 0.61 | 2.89 ± 0.47 | 3.88 ± 1.5 |
| ACCAAT | 2.48 ± 0.88 | 2.51 ± 0.89 | 3.51 ± 0.8 |
| TAATAA | 3.59 ± 2 | 4.41 ± 0.57 | 5.5 ± 2.2 |

From the supplement of paper PMC9433436
